Targets with a hit are over-represented here; the source holds about 8,800 in all. About 0.5% of all pairs of compound and target were hits.
The targets below were run with Cc1nc(Nc2ncc(C(=O)Nc3c(C)cccc3Cl)s2)cc(N2CCN(CCO)CC2)n1 [dasatinib] (assay: log2 fold change, soluble protein after heating vs DMSO (PISA); higher = thermal stabilisation; K562 lysate, 10 uM; active = over 0.2 and 3.5 SD of the protein, either way, in both replicates (recomputed)).
In short: (§1)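 Quantification was by TMTpro 16plex LC-MS/MS with equalised channel sums, applied to the supernatant after 21,000xg for 90 min. Samples were crude K562 extract at 1 mg/mL protein in PBS pH 7.4 with 1 mM MgCl2, treated with 10 μM compound for 30 min, heated for 3 min across 48°C-58°C, pooled and brought to 0.5% NP-40 at 4°C. Values are log-two fold changes in thermal stability relative to solvent controls, from duplicates.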

Sequence of UniProt Q13409 (Q13409 whole entry, looked up): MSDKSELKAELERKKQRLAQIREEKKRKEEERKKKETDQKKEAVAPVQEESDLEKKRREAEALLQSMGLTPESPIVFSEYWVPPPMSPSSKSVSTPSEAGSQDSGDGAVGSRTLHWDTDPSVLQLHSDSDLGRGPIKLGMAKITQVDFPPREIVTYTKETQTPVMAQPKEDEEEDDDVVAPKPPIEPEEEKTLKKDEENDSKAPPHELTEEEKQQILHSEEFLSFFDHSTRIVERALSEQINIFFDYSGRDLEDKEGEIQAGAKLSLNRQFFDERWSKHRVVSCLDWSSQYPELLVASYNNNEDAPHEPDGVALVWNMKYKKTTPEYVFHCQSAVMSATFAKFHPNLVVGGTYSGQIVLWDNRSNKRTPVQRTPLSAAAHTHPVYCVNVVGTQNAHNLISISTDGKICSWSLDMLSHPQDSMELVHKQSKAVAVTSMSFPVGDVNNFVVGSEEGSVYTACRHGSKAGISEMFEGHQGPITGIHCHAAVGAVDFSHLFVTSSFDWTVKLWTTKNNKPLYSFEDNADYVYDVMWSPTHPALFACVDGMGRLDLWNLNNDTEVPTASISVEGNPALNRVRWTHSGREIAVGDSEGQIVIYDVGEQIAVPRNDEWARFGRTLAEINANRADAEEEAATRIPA
Sequence of UniProt Q8NCA5 (Q8NCA5 whole entry, looked up): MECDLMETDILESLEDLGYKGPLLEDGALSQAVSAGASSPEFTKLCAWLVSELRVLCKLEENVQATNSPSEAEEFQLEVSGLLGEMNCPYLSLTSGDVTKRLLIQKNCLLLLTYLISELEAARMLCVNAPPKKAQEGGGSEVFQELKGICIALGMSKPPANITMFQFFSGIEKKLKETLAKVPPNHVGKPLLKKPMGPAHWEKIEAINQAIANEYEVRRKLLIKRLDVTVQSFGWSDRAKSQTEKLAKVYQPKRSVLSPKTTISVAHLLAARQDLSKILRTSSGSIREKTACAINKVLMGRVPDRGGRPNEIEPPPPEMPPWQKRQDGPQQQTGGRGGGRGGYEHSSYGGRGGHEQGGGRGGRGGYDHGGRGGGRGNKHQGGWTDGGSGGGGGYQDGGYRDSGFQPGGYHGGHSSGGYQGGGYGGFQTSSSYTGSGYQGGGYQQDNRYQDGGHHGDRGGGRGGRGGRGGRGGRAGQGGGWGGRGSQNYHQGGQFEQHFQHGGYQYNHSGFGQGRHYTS
Sequence of UniProt Q9P0K8 (Q9P0K8 whole entry, looked up): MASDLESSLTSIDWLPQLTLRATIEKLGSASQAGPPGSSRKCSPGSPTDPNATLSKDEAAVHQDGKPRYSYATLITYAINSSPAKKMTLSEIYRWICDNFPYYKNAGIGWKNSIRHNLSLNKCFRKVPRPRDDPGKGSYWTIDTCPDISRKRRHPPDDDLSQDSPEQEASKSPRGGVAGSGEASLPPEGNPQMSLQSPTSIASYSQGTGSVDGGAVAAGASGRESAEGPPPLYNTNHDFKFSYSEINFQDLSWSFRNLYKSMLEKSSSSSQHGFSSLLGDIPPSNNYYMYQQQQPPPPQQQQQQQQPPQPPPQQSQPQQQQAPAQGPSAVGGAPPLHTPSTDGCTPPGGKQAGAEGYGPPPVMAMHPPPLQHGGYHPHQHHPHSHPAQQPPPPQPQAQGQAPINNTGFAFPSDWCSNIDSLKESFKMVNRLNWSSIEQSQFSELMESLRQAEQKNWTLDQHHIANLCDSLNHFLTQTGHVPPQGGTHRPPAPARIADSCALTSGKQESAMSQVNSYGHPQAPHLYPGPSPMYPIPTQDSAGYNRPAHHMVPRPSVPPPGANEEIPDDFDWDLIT
Sequence of UniProt Q06547 (Q06547 whole entry, looked up): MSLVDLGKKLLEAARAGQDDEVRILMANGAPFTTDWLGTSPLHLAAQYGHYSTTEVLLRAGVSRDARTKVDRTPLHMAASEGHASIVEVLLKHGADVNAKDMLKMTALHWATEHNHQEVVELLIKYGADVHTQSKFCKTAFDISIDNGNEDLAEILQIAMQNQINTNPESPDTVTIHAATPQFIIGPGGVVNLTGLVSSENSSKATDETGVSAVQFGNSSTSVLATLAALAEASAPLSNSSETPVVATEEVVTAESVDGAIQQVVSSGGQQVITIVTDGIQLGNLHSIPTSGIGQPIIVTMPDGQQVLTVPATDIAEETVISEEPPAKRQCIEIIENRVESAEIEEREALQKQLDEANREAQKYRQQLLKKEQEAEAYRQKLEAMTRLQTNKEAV
Sequence of UniProt Q9NZJ5 (Q9NZJ5 whole entry, looked up): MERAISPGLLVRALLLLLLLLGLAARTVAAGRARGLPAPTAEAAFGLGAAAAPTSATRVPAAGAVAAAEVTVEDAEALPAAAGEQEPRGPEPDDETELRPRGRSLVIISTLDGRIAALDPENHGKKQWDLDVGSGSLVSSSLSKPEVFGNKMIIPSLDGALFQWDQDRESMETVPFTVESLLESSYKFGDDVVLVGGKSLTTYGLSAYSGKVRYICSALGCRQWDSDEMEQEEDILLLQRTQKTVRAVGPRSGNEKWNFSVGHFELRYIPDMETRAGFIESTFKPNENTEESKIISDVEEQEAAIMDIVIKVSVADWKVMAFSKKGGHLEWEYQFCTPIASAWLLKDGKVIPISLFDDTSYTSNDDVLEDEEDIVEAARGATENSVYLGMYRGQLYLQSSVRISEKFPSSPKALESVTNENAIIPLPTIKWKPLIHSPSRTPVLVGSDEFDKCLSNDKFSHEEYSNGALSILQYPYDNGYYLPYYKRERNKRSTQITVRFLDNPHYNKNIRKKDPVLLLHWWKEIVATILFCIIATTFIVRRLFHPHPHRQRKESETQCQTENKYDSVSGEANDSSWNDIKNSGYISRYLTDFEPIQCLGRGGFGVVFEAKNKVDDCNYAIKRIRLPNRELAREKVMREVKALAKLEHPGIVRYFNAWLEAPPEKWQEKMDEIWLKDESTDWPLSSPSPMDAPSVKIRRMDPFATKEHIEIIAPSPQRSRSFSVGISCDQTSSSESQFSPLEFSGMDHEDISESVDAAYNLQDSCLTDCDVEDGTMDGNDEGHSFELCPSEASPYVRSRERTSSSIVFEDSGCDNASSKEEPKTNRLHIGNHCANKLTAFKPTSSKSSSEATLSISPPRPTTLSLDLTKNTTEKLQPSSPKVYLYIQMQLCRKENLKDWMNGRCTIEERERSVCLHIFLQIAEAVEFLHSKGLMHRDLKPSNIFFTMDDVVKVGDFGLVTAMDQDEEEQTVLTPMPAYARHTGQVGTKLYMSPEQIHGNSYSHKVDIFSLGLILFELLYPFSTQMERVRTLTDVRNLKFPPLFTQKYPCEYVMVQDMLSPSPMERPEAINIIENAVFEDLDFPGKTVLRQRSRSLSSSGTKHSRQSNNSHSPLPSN
Sequence of UniProt Q9NRW4 (Q9NRW4 whole entry, looked up): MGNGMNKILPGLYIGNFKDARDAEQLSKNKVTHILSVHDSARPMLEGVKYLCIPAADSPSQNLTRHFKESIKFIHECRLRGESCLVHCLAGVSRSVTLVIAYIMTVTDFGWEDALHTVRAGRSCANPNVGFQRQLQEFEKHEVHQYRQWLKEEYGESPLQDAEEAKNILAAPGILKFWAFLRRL
Sequence of UniProt Q9NZC3 (Q9NZC3 whole entry, looked up): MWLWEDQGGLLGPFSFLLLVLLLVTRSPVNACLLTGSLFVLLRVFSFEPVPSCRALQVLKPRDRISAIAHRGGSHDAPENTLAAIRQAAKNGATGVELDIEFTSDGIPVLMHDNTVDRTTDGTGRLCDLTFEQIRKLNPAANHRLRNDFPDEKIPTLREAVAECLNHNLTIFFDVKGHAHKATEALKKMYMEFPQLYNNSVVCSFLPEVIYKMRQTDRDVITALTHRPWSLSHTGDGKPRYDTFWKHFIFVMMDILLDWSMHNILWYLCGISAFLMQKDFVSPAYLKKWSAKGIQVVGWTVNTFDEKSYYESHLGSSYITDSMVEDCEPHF
Sequence of UniProt Q9NZJ0 (Q9NZJ0 whole entry, looked up): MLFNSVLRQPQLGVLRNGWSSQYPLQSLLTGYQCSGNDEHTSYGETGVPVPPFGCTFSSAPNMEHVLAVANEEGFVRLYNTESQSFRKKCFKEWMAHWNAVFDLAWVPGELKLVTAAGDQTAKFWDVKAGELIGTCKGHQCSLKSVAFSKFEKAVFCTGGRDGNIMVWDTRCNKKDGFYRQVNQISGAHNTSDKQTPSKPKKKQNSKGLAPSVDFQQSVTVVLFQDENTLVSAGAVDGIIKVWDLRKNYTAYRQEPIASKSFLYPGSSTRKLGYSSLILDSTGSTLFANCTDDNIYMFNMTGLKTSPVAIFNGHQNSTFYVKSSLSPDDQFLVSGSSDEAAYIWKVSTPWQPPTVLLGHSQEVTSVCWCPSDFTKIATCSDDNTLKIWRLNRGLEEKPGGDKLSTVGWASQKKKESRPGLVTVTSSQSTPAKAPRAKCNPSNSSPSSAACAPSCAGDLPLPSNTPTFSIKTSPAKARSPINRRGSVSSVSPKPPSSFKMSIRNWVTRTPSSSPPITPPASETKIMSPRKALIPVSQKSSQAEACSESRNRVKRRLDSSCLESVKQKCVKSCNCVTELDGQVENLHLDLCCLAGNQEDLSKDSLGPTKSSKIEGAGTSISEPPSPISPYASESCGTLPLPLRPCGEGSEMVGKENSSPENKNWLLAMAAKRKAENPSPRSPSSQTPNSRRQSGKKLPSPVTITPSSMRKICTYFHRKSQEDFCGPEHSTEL
Sequence of UniProt Q14153 (Q14153 whole entry, looked up): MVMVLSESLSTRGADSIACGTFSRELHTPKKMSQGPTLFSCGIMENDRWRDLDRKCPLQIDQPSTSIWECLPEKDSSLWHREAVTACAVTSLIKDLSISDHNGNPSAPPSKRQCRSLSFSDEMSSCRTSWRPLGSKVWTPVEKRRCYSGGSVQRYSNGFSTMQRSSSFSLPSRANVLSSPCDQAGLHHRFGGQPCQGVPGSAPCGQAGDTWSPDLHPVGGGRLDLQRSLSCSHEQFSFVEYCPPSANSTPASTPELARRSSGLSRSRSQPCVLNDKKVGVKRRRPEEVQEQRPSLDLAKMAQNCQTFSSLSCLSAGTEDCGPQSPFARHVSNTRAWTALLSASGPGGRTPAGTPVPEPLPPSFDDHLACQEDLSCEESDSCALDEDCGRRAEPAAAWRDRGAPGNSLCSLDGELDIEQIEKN

log2 fold change, inactive:
GC isoform 3 (UniProt P02774) 0.044
FOXL2 (UniProt P58012) 0.023
EID1 (UniProt Q9Y6B2) -0.306
DYNC1I2 isoform 2 (UniProt Q13409) -0.058
FBRSL1, A0A3B3IRR3 0.01
ERG28 (UniProt Q9UKR5) 0.029
FLT4 (UniProt P35916) -0.202
GABPB1 isoform 3 (UniProt Q06547) -0.086
FOXJ2 (UniProt Q9P0K8) 0.056
EWSR1 (UniProt H7BY36) -0.104
FYN (UniProt P06241) 0.02
EIF2AK3 (UniProt Q9NZJ5) -0.385
FAM98A (UniProt Q8NCA5) -0.034
GDE1 (UniProt Q9NZC3) 0.012
DUSP22 isoform 2 (UniProt Q9NRW4) -0.022
DTL (UniProt Q9NZJ0) 0.044
FAM111A (UniProt Q96PZ2) -0.097
FAM53B (UniProt Q14153) 0.036
EPB41, A0A2R8Y783 0.028

What follows are targets tested with Cc1ncc(-c2ccnc(Nc3ccc(S(C)(=O)=O)cc3)n2)n1C(C)C in the same assay as above.
In short: as §1

log2 fold change, inactive:
GCA (UniProt P28676) 0.096
GAA (UniProt P10253) 0.267
EID1 (UniProt Q9Y6B2) 0.05
FBRSL1, A0A3B3IRR3 0.013
GART (UniProt C9JZG2) 0.042
FOXJ2 (UniProt Q9P0K8) 0.077
EPB41 isoform 4 (UniProt P11171) -0.165
EIF2AK3 (UniProt Q9NZJ5) -0.001
FAM98A (UniProt Q8NCA5) 0.018
FNDC3A (UniProt Q9Y2H6) -0.293
DUSP22 isoform 2 (UniProt Q9NRW4) 0.064
DTL (UniProt Q9NZJ0) -0.052
EPN2 (UniProt I3L356) -0.291
EIF3I (UniProt Q5TFK1) -0.035
FAT2 (UniProt Q9NYQ8) 0.014
FBXO45 (UniProt P0C2W1) -0.088
EIF2B5, A0A3B3ITK8 -0.134
FAM53B (UniProt Q14153) 0.004

Each target was assayed with Cn1cc(-c2ccc3c(c2)CCN3C(=O)Cc2cccc(C(F)(F)F)c2)c2c(N)ncnc21 in the same assay as above.
In short: as §1

log2 fold change, inactive:
GC isoform 3 (UniProt P02774) -0.114
FOXL2 (UniProt P58012) -0.013
EID1 (UniProt Q9Y6B2) 0.32
DYNC1I2 isoform 2 (UniProt Q13409) 0.046
FBRSL1, A0A3B3IRR3 -0.042
ERG28 (UniProt Q9UKR5) 0.059
FLT4 (UniProt P35916) 0.013
GABPB1 isoform 3 (UniProt Q06547) 0.034
FOXJ2 (UniProt Q9P0K8) 0.018
EWSR1 (UniProt H7BY36) -0.025
FYN (UniProt P06241) 0.004
EIF2AK3 (UniProt Q9NZJ5) 0.269
FAM98A (UniProt Q8NCA5) -0.022
GDE1 (UniProt Q9NZC3) -0.012
DUSP22 isoform 2 (UniProt Q9NRW4) -0.001
DTL (UniProt Q9NZJ0) 0.066
FAM111A (UniProt Q96PZ2) 0.015
FAM53B (UniProt Q14153) 0.14
EPB41, A0A2R8Y783 -0.11

What follows are targets tested with Cn1cc(CNCC2CCN(c3ncc(C(=O)NO)cn3)CC2)c2ccccc21 [quisinostat] in the same assay as above.
In short: as §1

log2 fold change, active:
FAT1 (UniProt Q14517) 0.572
DTL (UniProt Q9NZJ0) -0.227
FAT2 (UniProt Q9NYQ8) -0.978

log2 fold change, inactive:
GC isoform 3 (UniProt P02774) 0.175
EXO5 (UniProt Q9H790) -0.082
GAA (UniProt P10253) 0.024
DYNC1I2 isoform 2 (UniProt Q13409) -0.009
FBRSL1, A0A3B3IRR3 0.031
GABPB1 isoform 3 (UniProt Q06547) -0.017
GART (UniProt C9JZG2) -0.373
EPB41 isoform 4 (UniProt P11171) -0.077
EWSR1 (UniProt H7BY36) 0.112
FAM204A (UniProt Q9H8W3) -0.129
FYN (UniProt P06241) 0.022
FAM98A (UniProt Q8NCA5) -0.042
GDE1 (UniProt Q9NZC3) 0.085
FNDC3A (UniProt Q9Y2H6) -0.247
DYRK1A isoform 2 (UniProt Q13627) -0.095
FAM111A (UniProt Q96PZ2) 0.18
FBXO45 (UniProt P0C2W1) -0.006
FAM53B (UniProt Q14153) -0.078

From the supplement of paper PMC10849652
